# Data reported in PubChem BioAssay AID488890 (Southern Research Specialized Biocontainment Screening …, 2010).
# In all, about 320,000 compounds went through this assay and about 1,300 (0.41%) were called active. About 3% were inconclusive and are not listed. The rule behind the calls is not given here. The list is a sample of the results. Potency and affinity values are given separately.
# Experiment: growth inhibition of non-replicating M. tuberculosis (AID 488890);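 note: plate controls were DMSO cells for no effect and high antibiotic wells for full effect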
# Settings: Mycobacterium tuberculosis non-replicating, at 25 µM, stronger effect = higher value
row,Structure (SMILES),inhibition
1,O=C(CCc1nnc(CCCCc2ccccc2)o1)NCCC1CCCCO1 (centres undefined),15.1%
2,CCCNC(=O)NC(=O)CN1CCCC1c1ccc2c(c1)OCCO2 (centres undefined),-16.2%
3,CCCNC(=O)N1CCN(S(=O)(=O)c2ccc3c(c2)OCCO3)CC1,1.44%
4,CCOC(=O)c1c(CC(C)C)csc1/N=C/C1C(=O)CC(C)(C)CC1=O,-10.2%
5,OCC1(Cc2ccc(F)cc2)CCCN(CCCC(F)(F)F)C1 (centres undefined),-19.8%
6,Cc1ccc(S(=O)(=O)N2[C@@H](c3ccc4c(c3)OCO4)C(C(=O)O)=C[C@H]2C(C)(C)C)cc1,41.7%
7,CC1Cc2ccccc2N1C(=O)COC(=O)c1cc(Br)ccc1O (centres undefined),62.7%
8,O=C(CCC(=O)N1CCN(c2ccccn2)CC1)c1cccs1,-4.25%
9,O=C(CCC(=O)c1cccs1)c1cccs1,68.8%
10,Cc1ccc(NC(=O)N2CCCCCC2)c(C)c1,-16.7%
11,Cc1cccc(-c2c3c(=O)n(C)c(=O)n(C)c3cn2-c2ccc(O)cc2)c1,-12.8%
12,CC(C)NC(=O)c1cc(-n2cnnc2)ccc1Cl,2.78%
13,CCOC(=O)C1=C(c2ccccc2)NC(=O)NC1c1ccc(OCC#N)c(OC)c1 (centres undefined),-4.72%
14,CCOC(=O)C1=C(c2ccccc2)NC(=O)NC1c1ccc(OC)c(OC)c1 (centres undefined),2.41%
15,COC(=O)c1ccc(CNC(=O)c2ccc(COc3ccccc3)cc2)cc1,10.8%
16,CCOC(=O)C1=C(c2ccccc2)Nc2ncnn2C1c1ccc(C(=O)O)cc1 (centres undefined),1.92%
17,Cc1cc(C(=O)Nc2cc(C)on2)on1,6.65%
18,C=C[C@]1(C)C=C2CC[C@H]3[C@@](C)(CCC[C@@]3(C)C(=O)O)[C@@H]2CC1,43.7%
19,C=C/C(C)=C/CC1C(=C)CCC2C(C)(C(=O)O)CCCC12C (centres undefined),0.01%
20,O=C(O)C1CCN(S(=O)(=O)c2ccc(N3CCOCC3)c([N+](=O)[O-])c2)CC1,-8.22%
21,Cc1ccc(N(C(=O)CNC(=O)c2ccco2)C(C(=O)NCC2CCCO2)c2ccccc2)cc1C (centres undefined),16%
22,CCNC(=O)C(C)Sc1ccc(Cl)cc1 (centres undefined),25.6%
23,COc1ccc(-c2nnn(CC(=O)N(C3CCCCC3)C(C)C(=O)NC3CCCC3)n2)cc1OC (centres undefined),34.8%
24,COc1ccc(-c2nnn(CC(=O)NC(=O)NC3CCCCC3)n2)cc1OC,2.95%
25,CCCCCn1c(=O)c(C(=O)Nc2cccc(C)n2)c(O)c2ccccc21,-21.5%
26,CC(C)CCn1c(=O)c(C(=O)Nc2ccccc2S(N)(=O)=O)c(O)c2ccccc21,17.2%
27,CCOC(=O)Cc1csc(NC(=O)c2c(O)c3c(n(CC(C)C)c2=O)CCCC3)n1,44.2%

row,Structure (SMILES),inhibition
1,CCCCCn1c(=O)c(C(=O)Nc2ccccc2C)c(O)c2ccccc21,-22.9%
2,Cc1ccc(S(=O)(=O)N(C)C)cc1NC(=O)c1c(-c2c(F)cccc2Cl)noc1C,-9.18%
3,CCOc1ccccc1C(=O)Nc1nccs1,5.93%
4,CCOc1cccc2cc(C(=O)Nc3cc(C)on3)c(=O)oc12,75.1%
5,O=C(Nc1nccs1)c1cc(Cl)ccc1[N+](=O)[O-],12.9%
6,O=C(Nc1nccs1)c1ccc(Cl)cc1[N+](=O)[O-],0.86%
7,Nc1nnc(-c2ccccc2F)s1,1%
8,O=C(/C=C/c1ccc(Cl)cc1)Nc1ccccc1N1CCOCC1,-7.86%
9,O=c1[nH]c(=O)n(Cc2ccco2)c(O)c1/C=N/N1CCCCC1,1.03%
10,COCCN=C1NN=C(c2ccc(C)c([N+](=O)[O-])c2)CS1,-8.83%
11,N/C(=N\OC(=O)CC1CCCCC1)c1cccnc1,73%
12,N/C(=N\OC(=O)CCC1CCCC1)c1ccncc1,60.9%
13,OCCN1CCN(c2nc(NCc3ccco3)c3ccccc3n2)CC1,9.79%
14,Cc1ccc(OCCN2CCN(c3nc(NCc4ccco4)c4ccccc4n3)CC2)cc1,62.8%
15,Cc1ccc(CS(=O)(=O)c2ncc(Cl)c(C(=O)Nc3ccc(OC(F)F)cc3)n2)cc1,-1.41%
16,CCS(=O)(=O)c1ncc(Cl)c(C(=O)Nc2ccc(S(=O)(=O)N3CCCC(C)C3)cc2)n1 (centres undefined),58.5%
17,CCN(c1ccccc1)S(=O)(=O)c1ccc(NC(=O)c2nc(S(C)(=O)=O)ncc2Cl)cc1,37.2%
18,CCC1CCCCN1S(=O)(=O)c1ccc(NC(=O)c2nc(S(C)(=O)=O)ncc2Cl)cc1 (centres undefined),66.2%
19,CCc1ccc(NC(=O)c2nc(S(=O)(=O)Cc3ccccc3)ncc2Cl)cc1,0.81%
20,CN(c1ccccc1)S(=O)(=O)c1ccc(NC(=O)c2nc(S(C)(=O)=O)ncc2Cl)cc1,56%
21,Cc1ccc(F)cc1NC(=O)N1CCCN(C(=O)OC(C)(C)C)CC1,-10.3%
22,O=C(CSc1ncn[nH]1)Nc1c(F)cc(F)cc1Br,-11.1%
23,Cc1ccc(NC(=O)CC(C)c2ccccc2)cc1S(=O)(=O)N1CCOCC1 (centres undefined),10.4%
24,O=C(O)CNC(=S)N(Cc1ccccc1)Cc1cccnc1,6.66%
25,O=C(CSc1nncs1)Nc1nccs1,-27.1%
26,COCCN1CCn2c(nc3cc(NC(=O)Cn4nc(C)c5ccccc5c4=O)ccc32)C1,-5.63%
27,COc1ccc(OCCNc2cc(N3CCOCC3)ccc2[N+](=O)[O-])cc1,26.3%
